Experimental data published in PMC5540273 (PLoS ONE, 2017).
Where “and” joins values, the source holds several entries; their conditions need not be identical. Identical values can stand only once. Like-named read-outs stand apart in the source and are kept apart here.

Tests used:
[1] = tested on: TNIK; settings: concentration: 1 μM, replicates: in singlicate; n = 1
[2] = tested on: TNK1; settings: concentration: 1 μM, replicates: in singlicate; n = 1
[3] = tested on: TNK2; settings: n = 1
[4] = tested on: TNNI3K; settings: n = 1
[5] = tested on: T1, TRKA; settings: concentration: 1 μM, replicates: in singlicate; n = 1
T1 construct: gene NTRK1

[6] = tested on: TRKB; settings: n = 1
[7] = tested on: T2, TRKC; settings: n = 1
T2 construct: gene NTRK3

[8] = tested on: TRPM6; settings: n = 1
[9] = tested on: TSSK1B; settings: n = 1
[10] = tested on: TSSK3; settings: n = 1
[11] = tested on: TTK; settings: concentration: 1 μM, replicates: in singlicate; n = 1
[12] = tested on: TXK; settings: n = 1
[13] = tested on: TYK2(JH1domain-catalytic); settings: n = 1
[14] = tested on: TYK2(JH2domain-pseudokinase); settings: n = 1
[15] = tested on: TYRO3; settings: n = 1
[16] = tested on: ULK1; settings: concentration: 1 μM, replicates: in singlicate; n = 1
[17] = tested on: ULK2; settings: n = 1
[18] = tested on: ULK3; settings: n = 1
[19] = tested on: T3, VEGFR2; settings: n = 1
T3 construct: gene KDR

[20] = tested on: T4, VPS34; settings: n = 1
T4 construct: gene PIK3C3

[21] = concentration: 1 μM, replicates: in singlicate
[22] = concentration: 1 μM,replicates: in singlicate, 1 µM
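Further: KINOMEscan kinase panel screen.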

## CC(C)(C)c1ccc(C(=O)Nc2cn3cc(-c4cccnc4)ccc3n2)cc1
[1]
  %Inh: 25%
[2]
  %Inh: 0%
[3]; [21]
  %Inh: 17%
[4]; [21]
  %Inh: 0%
[5]
  %Inh: 10%
[6]; [21]
  %Inh: 11%
[7]; [21]
  %Inh: 1%
[8]; [21]
  %Inh: 0%
[9]; [21]
  %Inh: 0%
[10]; [21]
  %Inh: 0%
[11]
  %Inh: 9%
[12]; [21]
  %Inh: 18%
[13]; [21]
  %Inh: 0%
[14]; [21]
  %Inh: 19%
[15]; [21]
  %Inh: 11%
[16]
  %Inh: 0%
[17]; [21]
  %Inh: 14%
[18]; [21]
  %Inh: 33%
[19]; [21]
  %Inh: 0%
[20]; [21]
  %Inh: 12%

## Clc1cc(Cl)cc(Nc2ccnc(Nc3cc(Cl)cc(Cl)c3)n2)c1 [GSK175726]
[1]
  %Inh: 0%
[2]
  %Inh: 0%
[3]; [21]
  %Inh: 12%
[4]; [21]
  %Inh: 6%
[5]
  %Inh: 19%
[6]; [21]
  %Inh: 0%
[7]; [21]
  %Inh: 0%
[8]; [21]
  %Inh: 0%
[9]; [21]
  %Inh: 0%
[10]; [21]
  %Inh: 10%
[11]
  %Inh: 0%
[12]; [21]
  %Inh: 0%
[13]; [21]
  %Inh: 0%
[14]; [21]
  %Inh: 0%
[15]; [21]
  %Inh: 0%
[16]
  %Inh: 0%
[17]; [21]
  %Inh: 0%
[18]; [21]
  %Inh: 0%
[19]; [21]
  %Inh: 12%
[20]; [21]
  %Inh: 0%

## CSc1nn2c(=O)cc(N3CCOCC3)nc2n1Cc1cccc(C(F)(F)F)c1C [GSK2363608]
[1]
  %Inh: 0%
[2]
  %Inh: 0%
[3]; [22]
  %Inh: 17% and 30%
[4]; [22]
  %Inh: 1% and 10%
[5]
  %Inh: 0%
[6]; [22]
  %Inh: 0% and 3%
[7]; [22]
  %Inh: 0% and 11%
[8]; [22]
  %Inh: 22% and 0%
[9]; [22]
  %Inh: 18% and 77%
[10]; [22]
  %Inh: 18% and 6%
[11]
  %Inh: 0%
[12]; [22]
  %Inh: 10% and 0%
[13]; [22]
  %Inh: 51% and 72%
[14]; [22]
  %Inh: 16% and 8%
[15]; [22]
  %Inh: 0% and 18%
[16]
  %Inh: 15%
[17]; [22]
  %Inh: 5% and 0%
[18]; [22]
  %Inh: 15% and 0%
[19]; [22]
  %Inh: 8% and 0%
[20]; [22]
  %Inh: 94.7% and 96.7%

## Fc1cc(Cl)ccc1Nc1ccnc2cc(-c3ccc(CN4CCCCC4)o3)ccc12 [GW560116]
[1]
  %Inh: 10%
[2]
  %Inh: 0%
[3]; [21]
  %Inh: 2%
[4]; [21]
  %Inh: 0%
[5]
  %Inh: 4%
[6]; [21]
  %Inh: 19%
[7]; [21]
  %Inh: 12%
[8]; [21]
  %Inh: 0%
[9]; [21]
  %Inh: 0%
[10]; [21]
  %Inh: 8%
[11]
  %Inh: 0%
[12]; [21]
  %Inh: 23%
[13]; [21]
  %Inh: 27%
[14]; [21]
  %Inh: 18%
[15]; [21]
  %Inh: 0%
[16]
  %Inh: 0%
[17]; [21]
  %Inh: 0%
[18]; [21]
  %Inh: 0%
[19]; [21]
  %Inh: 6%
[20]; [21]
  %Inh: 22%

## Cc1nnc(-c2ccc3occ(-c4ccc(S(C)=O)cc4)c3c2)[nH]1 (stereo not drawn)
[1]
  %Inh: 5%
[2]
  %Inh: 0%
[3]; [21]
  %Inh: 0%
[4]; [21]
  %Inh: 15%
[5]
  %Inh: 28%
[6]; [21]
  %Inh: 0%
[7]; [21]
  %Inh: 43%
[8]; [21]
  %Inh: 1%
[9]; [21]
  %Inh: 0%
[10]; [21]
  %Inh: 2%
[11]
  %Inh: 8%
[12]; [21]
  %Inh: 0%
[13]; [21]
  %Inh: 8%
[14]; [21]
  %Inh: 59%
[15]; [21]
  %Inh: 0%
[16]
  %Inh: 4%
[17]; [21]
  %Inh: 23%
[18]; [21]
  %Inh: 14%
[19]; [21]
  %Inh: 1%
[20]; [21]
  %Inh: 88%

## C[C@@H]1CCCCN1c1cc(-c2ccc3c(N)n[nH]c3c2)nc(N)n1 [GSK2258759]
[1]
  %Inh: 0%
[2]
  %Inh: 0%
[3]; [21]
  %Inh: 18%
[4]; [21]
  %Inh: 0%
[5]
  %Inh: 0%
[6]; [21]
  %Inh: 0%
[7]; [21]
  %Inh: 0%
[8]; [21]
  %Inh: 16%
[9]; [21]
  %Inh: 0%
[10]; [21]
  %Inh: 2%
[11]
  %Inh: 0%
[12]; [21]
  %Inh: 0%
[13]; [21]
  %Inh: 0%
[14]; [21]
  %Inh: 3%
[15]; [21]
  %Inh: 0%
[16]
  %Inh: 0%
[17]; [21]
  %Inh: 0%
[18]; [21]
  %Inh: 0%
[19]; [21]
  %Inh: 0%
[20]; [21]
  %Inh: 0%

## COc1ccccc1-c1ccc2c(NC(=O)C3CC3)n[nH]c2n1 [SB-711239]
[1]
  %Inh: 0%
[2]
  %Inh: 4%
[3]; [21]
  %Inh: 8%
[4]; [21]
  %Inh: 14%
[5]
  %Inh: 24%
[6]; [21]
  %Inh: 0%
[7]; [21]
  %Inh: 20%
[8]; [21]
  %Inh: 0%
[9]; [21]
  %Inh: 0%
[10]; [21]
  %Inh: 21%
[11]
  %Inh: 21%
[12]; [21]
  %Inh: 0%
[13]; [21]
  %Inh: 0%
[14]; [21]
  %Inh: 18%
[15]; [21]
  %Inh: 0%
[16]
  %Inh: 63%
[17]; [21]
  %Inh: 0%
[18]; [21]
  %Inh: 100%
[19]; [21]
  %Inh: 0%
[20]; [21]
  %Inh: 15%

## Cc1ccccc1-n1cnc2c(N)ncnc21 [SKF-97510]
[1]
  %Inh: 0%
[2]
  %Inh: 0%
[3]; [21]
  %Inh: 7%
[4]; [21]
  %Inh: 0%
[5]
  %Inh: 0%
[6]; [21]
  %Inh: 0%
[7]; [21]
  %Inh: 0%
[8]; [21]
  %Inh: 66%
[9]; [21]
  %Inh: 0%
[10]; [21]
  %Inh: 0%
[11]
  %Inh: 0%
[12]; [21]
  %Inh: 0%
[13]; [21]
  %Inh: 0%
[14]; [21]
  %Inh: 0%
[15]; [21]
  %Inh: 25%
[16]
  %Inh: 0%
[17]; [21]
  %Inh: 0%
[18]; [21]
  %Inh: 0%
[19]; [21]
  %Inh: 0%
[20]; [21]
  %Inh: 0%

## COc1ccc(CNC(=O)NC2CCN(c3ccnc(Nc4cc(OC)c(OC)c(OC)c4)n3)C2)cc1 (stereo not drawn) [GSK1379748]
[1]
  %Inh: 0%
[2]
  %Inh: 0%
[3]; [21]
  %Inh: 4%
[4]; [21]
  %Inh: 10%
[5]
  %Inh: 73%
[6]; [21]
  %Inh: 23%
[7]; [21]
  %Inh: 40%
[8]; [21]
  %Inh: 18%
[9]; [21]
  %Inh: 0%
[10]; [21]
  %Inh: 10%
[11]
  %Inh: 0%
[12]; [21]
  %Inh: 8%
[13]; [21]
  %Inh: 48%
[14]; [21]
  %Inh: 31%
[15]; [21]
  %Inh: 0%
[16]
  %Inh: 0%
[17]; [21]
  %Inh: 0%
[18]; [21]
  %Inh: 86%
[19]; [21]
  %Inh: 4%
[20]; [21]
  %Inh: 7%
